Many of the other results were omitted from the sample, so hits are more common in it than they were.
Pf Dd2 growth: qHTS Primary assay for Inhibitors of Plasmodium falciparum Dd2 growth in vitro | P. falciparum Dd2 growth, SYBR Green, 72 h | Potency, µM (series often up to 28.9 µM), hits mostly inhibitors | 120,000 compounds, 4.3% hits | AID 1347417, 2020; active = well fitted inhibition curve with a large enough effect; note: nearly all actives have a fitted effect of over 65% in size
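Readout: SYBR Green fluorescence, 485 nm excitation, 535 nm emission, after ~16 h lysis at 37C. Before that, Dd2-infected red cells (2.5% hematocrit) grew 72 h with compound, 29 uM top final concentration.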
Each line names hits and unclear results; the compound was inactive in the other large screens.

COC(=O)c1cc2n(n1)CCCN(C(=O)c1ccc(OC)nc1OC)C2	none
COc1cccc(CNC(=O)[C@@H]2C[C@@H](O)CN2C2CCN(C(=O)c3cccc(F)c3)CC2)c1	none
Cc1ccc(-c2cc3c(=O)n(CCNC(=O)c4cnccn4)ccn3n2)cc1C	none
Cc1ccc(-c2nc(CNC(=O)[C@@H]3C[C@@H](O)CN3)[nH]c2-c2ccccn2)cc1	none
COc1ccc(N2CCN(C(=O)c3ccc4c(c3)N(Cc3cccc(Cl)c3)C(=O)c3ccccc3S4(=O)=O)CC2)cc1	none
Cc1cc(CNC(=O)c2ccc3c(c2)n(CC2CC2)c(=O)n3C2CCCCC2)on1	none
CCCCN1C(=O)[C@@H]2C[C@@H](O)CN2C2(CN(C3CCN(C(C)=O)CC3)C2)C1=O	none
O=C(Cc1cccc(F)c1)NCc1nnc2cc(-c3nc(C4CC4)no3)ccn12	none
CCCNC(=O)N1CCC(O)(c2cnc(CN3CCC3)s2)CC1	none
NC(=O)[C@@H](Cc1c[nH]c2ccccc12)NC(=O)[C@@H]1C[C@@H](NS(=O)(=O)c2cccs2)CCN1C(=O)CSCC(=O)O	none
COc1cc(OC)cc(C(=O)Nc2ccc3c(c2)CN(Cc2ccccc2)C(=O)C(C)O3)c1 (configuration not stated)	none
Clc1cccc(-c2cnc([C@@H]3COCCN3C3CCCCC3)[nH]2)c1	Pf Dd2 growth 11µM
O=C(COc1ccccc1)N1CCC(c2nc(C3CCOCC3)no2)CC1	none
O=C(NC1CCCC1)N1CCC2(CC1)CC(N(Cc1ccc(F)cc1)C1CC1)CCO2 (configuration not stated)	Pf Dd2 growth 4.5µM
Cc1cc(C)cc(OCC(=O)NCC(c2ccc(Cl)cc2)N2CCCCC2)c1 (configuration not stated)	Pf Dd2 growth 11µM
CCc1cc(=O)n(CC(=O)Nc2ccc3c(c2)OCO3)c(-c2cccc(F)c2)n1	none
O=C(NCc1ccccn1)C1CC(=O)N(c2n[nH]c3cccc(F)c23)C1 (configuration not stated)	none
Cc1ccc(NC(=O)Cn2c(=O)n(Cc3ccc(C(=O)NCc4ccc5c(c4)OCO5)cc3)c(=O)c3ccccc32)cc1	Pf Dd2 growth 8.91µM
CC(C)c1noc(C2CCCN(S(=O)(=O)c3ccccc3)CCC(=O)NCC2)n1 (configuration not stated)	none
COCC(=O)N1CCC2(CC1)CN(c1ccccc1)C2=O	none
O=C(O)CCCC(=O)N1CCN2C(=O)c3cc(-c4ccco4)ccc3NC(=O)[C@@H]2C1	none
Cc1c(C(=O)N2CCCC2)oc2c1-c1nn(CC(=O)NCc3cccc(F)c3)cc1CC2	none
O=C(c1ccccc1OCC1CCCN(Cc2cccs2)C1)N1CCCC1 (configuration not stated)	none
O=C(NCc1ccccc1)N1CCC(O)(c2csc(CN3CC[C@@H](O)C3)n2)CC1	none
Cc1ccc(-n2nc(C)c([C@@H]3C=C[C@@H](NC(=O)c4cccs4)C3)c2C)cc1Cl	Pf Dd2 growth 11µM
CCCNC(=O)c1c(NC(=O)c2ccccc2)sc2c1CCC(C(C)(C)C)C2 (configuration not stated)	Pf Dd2 growth 11µM
CN(CCn1ccnc1-c1ccc(CO)o1)S(C)(=O)=O	none
O=C(CCC1N=C2c3ccccc3N=C(SCc3cccc(Cl)c3)N2C1=O)NCCc1ccccc1 (configuration not stated)	none
Cc1ccc(CN2C[C@@H]3C(=O)N(C)C(=O)[C@@H]3C2)cc1C	none
CCOc1ccc(-n2c(Cc3ccccc3)nnc2SCc2nc(-c3ccccc3C)no2)cc1	none
CCCN1CCN(CCCNC(=O)Cn2nc(C)n3c(cc4c(OC)cccc43)c2=O)CC1	none
Cc1nnnn1CCC(=O)N[C@H]1CN(S(C)(=O)=O)C[C@@H]1C(C)C	none
COc1ccc(C(CNC(=O)COc2ccc(Cl)c(C)c2)N2CCOCC2)cc1 (configuration not stated)	Pf Dd2 growth 3.5µM
CC(C)N(C)Cc1nnnn1CC(=O)NCc1nc(-c2ccccc2)cs1	none
O=C(CCc1nc2ccccc2[nH]1)N1CCC(c2noc(-c3ccccn3)n2)C1 (configuration not stated)	none
COc1cc(C2N=C(N)Nc3nc4ccccc4n32)ccc1OCCC(C)C (configuration not stated)	none
CCSc1nnc(-c2ccccc2NC(=O)C(CC)n2cccn2)c(=O)[nH]1 (configuration not stated)	none
Cc1ccc(C(=O)Nc2ccc(-c3nnc4n3CCCC4)cc2)s1	Pf Dd2 growth 5.6µM
O=C(c1ccc(=O)[nH]c1)N(CC1CCN(Cc2ccccc2F)CC1)CC1CCCO1 (configuration not stated)	none
COc1ccc(-n2nc(C3CCN(Cc4cccc5ccccc45)CC3)[nH]c2=O)cc1	none
CCc1ccccc1N(C)C(=O)C1CCCN(c2ncnc3c2nc2n3CCCCC2)C1 (configuration not stated)	Pf Dd2 growth 7.94µM
Cn1nc(-c2ccc3ccccc3c2)cc1[C@H]1CN2CC[C@H]1C[C@@H]2CNC(=O)Nc1cccc(C#N)c1	none
Fc1ccc(-c2noc([C@@H]3Cc4nc[nH]c4CN3Cc3ccccc3)n2)cc1Cl	none
Cc1ccc(SCCN(C)c2cc(C3CC(O)C3)nc(N)n2)cc1 (configuration not stated)	Pf Dd2 growth 5.62µM
COc1ccc(C(=O)N2CCN(C(C(=O)O)c3ccc(F)cc3)CC2)cc1 (configuration not stated)	none
COc1cc(NC(=O)C2CCN(c3nnc(C)c4c(C)n(-c5ccccc5)nc34)CC2)cc(OC)c1	none
CCC(CC)C(=O)N1CCC2(CC1)CC(N(Cc1ccc(F)cc1)C1CC1)CCO2 (configuration not stated)	none
COc1ccc2cc(C3CN(C(=O)c4cccn4C)CCO3)ccc2c1 (configuration not stated)	none
CCOc1ccc(-n2nc3ccc(NC(=O)c4ccc(-c5cccc(Cl)c5)o4)cc3n2)cc1	Pf Dd2 growth 2.82µM
N#Cc1ccc(CN2CCCC(c3nc(-c4cccnc4)no3)CCNC(=O)CC2)cc1 (configuration not stated)	Pf Dd2 growth 3.98µM
O=C(O)C[C@@H]1CCN(C(=O)Nc2ccccc2)C[C@@H]1CCN1CCCCC1	none
O=C1NCCCCCN(C(=O)Cc2cccc(F)c2)[C@H]2CCC[C@@H]12	none
CCS(=O)(=O)N1CC(F)(F)C[C@H]1c1nc(-c2cccnc2)no1	none
CNC(=O)c1noc([C@@H]2CC(F)(F)CN2C(=O)C(C)C)n1	none
N#Cc1ccc(C(=O)N2CCc3n[nH]c(=O)n3CC2)cc1	none
Cc1cc(C(F)(F)F)nn1CC(=O)N1CC[C@H](CO)[C@H](NC(=O)C2CC2)C1	none
CN[C@@H](CC(C)C)C(=O)N[C@H]1C[C@@](O)(C(=O)N[C@H](Cc2c[nH]c3ccccc23)C(N)=O)C[C@@H](O)[C@@H]1O	none
Cc1ccccc1-n1nc(C)c(CCC(=O)N2CCSCC2)c1Oc1ccccc1F	none
CNC(=O)Nc1ccc(C)n(CC(=O)N2CCN(c3cccc(Cl)c3)CC2)c1=O	none
CCCCn1c(SCC(=O)Nc2cccc(OC)c2)nc2c(sc3ccccc32)c1=O	none
COc1ccc(CN[C@H]2C[C@@H](Cc3cc(CN4CCOCC4)on3)C2(C)C)cc1	none
COCCOCc1nc(C2CCN(C(=O)c3cc(C)n(C)n3)C2)no1 (configuration not stated)	none
Cc1ccc(NS(=O)(=O)c2ccc3[nH]c4c(c3c2)CCCCCC4)cc1	none
CN(C)CCNC(=O)C1CCN(Cc2cc3ccccc3n2Cc2ccccc2)CC1	Pf Dd2 growth 6.3µM
O=C(Nc1ccc(Oc2ccccc2)cc1)N[C@H]1CO[C@H]2[C@@H]1OC[C@@H]2Nc1nccc(-c2cccc(F)c2)n1	none
Cc1sc2ccn(CC(C)C)c(=O)c2c1C(=O)O	none
O=C(CCC1CCN(S(=O)(=O)c2ccccc2)CC1)NC1CCCCCC1	none
